Assay results from PubChem BioAssay (NCI).
The panel holds about 83,000 compounds, 20% with a hit somewhere; the sample as a whole holds those more often.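 How to read the values: 0–100, growth inhibition (40 = 60% inhibited); 0, no net growth; -100 to 0, cell death (-40 = 40% of starting cells died; -100 = all dead).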 A number with no mark means an inactive call. Active and inactive are the calls of the source.

Each compound was assayed on SK-MEL-2 melanoma (assay: NCI-60 one-dose screen, 48 h (100 = growth as untreated, 0 = no growth, -100 = all killed)). Settings: 10 µM unless noted.
Protocol: Growth inhibition of the SK-MEL-2 human tumor cell line is measured as a screen for anti-cancer activity. Cells are grown in 96 well plates and exposed to the test compound for 48 hours. Compounds are tested at a single concentration, which is 10^-5 M for most compounds. The reported endpoint is percent growth (GI% or GIPRCNT), where numbers from 0 - 100% represent growth inhibition, and numbers from -100% - 0 represent cell death. For example, a value of 40 represents 60% growth inhibition. A value of 0 means no net growth occurred over the course of the experiment. A value of -40 indicates 40% of cells at the beginning of the experiment died by the end of the experiment. A value of -100 means all cells are dead at the end of the experiment.
NCI-60 Human Tumor Cell Lines Screen was performed using the standard one-dose NCI protocol, which is described in more detail at https://dtp.cancer.gov/discovery_development/nci-60/default.htm.
Compounds with GIPRCNT values below 10 were considered active. Activity score was based on GIPRCNT using the following formula: […]
Score is 0 for GIPRCNT values of 100 or above, 50 for GIPRCNT values of 0, and 100 for GIPRCNT values of -100.

| SMILES | growth |
| --- | --- |
| COc1ccc(-c2nc3sccn3c2/C=C/C(=O)c2ccc3c(c2)OCO3)cc1 | 87.4% |
| N=C1C(c2nc3ccccc3s2)=C(O)CN1c1cc(Cl)cc(Cl)c1 | 105% |
| N#Cc1c(NC(=O)NCc2ccccc2)sc2c1CCCC2 | 45.6% |
| O=C1Nc2ccc(F)cc2/C1=C\c1c(-c2ccccc2)nc2ccccn12 | 63.7% |
| N#Cc1c(-c2ccccc2)nc2c(c(-c3ccccc3)nn2-c2ccccc2)c1-c1ccc(O)cc1 | 72.7% |
| Cc1ccc(/C=C(/C#N)n2nnc3cccc(F)c32)cc1 | 14.6% |
| CCOC(=O)C1=C(C)NC(SCc2cc(=O)oc3ccc(F)cc23)=N[C@@H]1c1cccc2ccccc12 | 85% |
| CN[C@@H](C)C(=O)N[C@H]1CCS[C@H]2CC(C)(C)[C@@H](C(=O)N[C@H]3c4ccccc4C[C@H]3OCC#CC#CCO[C@@H]3Cc4ccccc4[C@@H]3NC(=O)[C@H]3N4C(=O)[C@@H](NC(=O)[C@H](C)NC)CCS[C@H]4CC3(C)C)N2C1=O | 73.7% |
| COc1cc2c(c(O)c1Cl)C(=O)c1c(O)cc(C[C@H](C)O)cc1[C@H]2[C@H]1c2cc(C[C@H](C)O)cc(O)c2C(=O)c2c1cc(OC)c(Cl)c2O | -31.6% (active) |
| COc1ccc(C(=O)NNc2nc(Cl)nc(N3CCN(C(c4ccccc4)c4ccccc4)CC3)n2)cc1 | 48.8% |
| Brc1ccc(Nc2csc(-c3ccccn3)n2)cc1 | 96.4% |
| Cn1nc(CC#N)c2c(=N)n(N)cnc21 | 113% |
| CC1=CCC(OC(=O)C(C)(O)CCC(O)(C(=O)OC2(C)C=CC(O)(C(C)C)CC2)C(C)C)(C(C)C)CC1 (stereo not given) | 108% |
| Cn1c(-c2c(N)n(CCCN3CCOCC3)c3nc(C#N)c(C#N)nc23)nc2ccccc21 | 109% |
| CCCCCN1C=C/C(=C\C(=O)N2CCCc3ccccc32)c2ccccc21 | 90.9% |
| C=C1C(=O)O[C@H]2[C@H]1CC/C(CNC(=O)CCc1ccc(OC)cc1)=C\CC[C@@]1(C)O[C@@H]21 | 74.5% |
| O=C(Nc1ccccc1)Nc1ccc2cc3ccc(NC(=O)Nc4ccccc4)cc3nc2c1 | 55.5% |
| Cc1cc2nc3c4ccc(Br)cc4n(CCN(C)C)c3nc2cc1C | 8.78% (active) |
| N#C/C(=C\c1c(-c2ccccc2)[nH]c2ccccc12)C(=O)c1ccc(Cl)cc1 | 74.6% |
| COc1ccc(NC(=O)c2cc(NCc3cc(O)ccc3O)ccc2O)cc1 | 89.3% |

| SMILES | growth |
| --- | --- |
| COC(=O)/C=C1\S/C(=N\NC(=O)c2cc3ccc2/C=C\c2ccc(cc2)/C=C\3)N(c2ccccc2)C1=O | 87% |
| COc1ccc(Cc2cnc(NC(=O)c3ccc4c(c3)OCCO4)s2)cc1 | 39.3% |
| COc1cccc(/C=N/NC(=O)c2cnn3c2NC(c2ccccc2)C3)c1Oc1ccccc1 (stereo not given) | 66.2% |
| CCCCCC(=O)Oc1ccc(/C(=C(/C)Cc2ccc(OC)cc2)c2ccc(OCCCN(C)C)cc2)cc1 | 114% |
| CC(=O)N1N=C(c2ccc(-n3ccc(C(F)(F)F)n3)c(F)c2)CC1c1ccc[nH]1 (stereo not given) | 94% |
| CCCCCCNC(=O)Oc1ccc(/C(=C(\C)c2ccccc2)c2ccc(OCCCN(C)C)cc2)cc1 | 92.3% |
| Cc1nc2sccn2c1-c1nc2sccn2c1/C=C1/C(=O)Nc2ccccc21 | 61% |
| Cc1nn(-c2ccccc2)c(Oc2c(Cl)cccc2Cl)c1/C=N/N=c1\sc2ccccc2n1C | 80% |
| O=C1Nc2cc(-c3ccc(NC(=O)c4ccccc4)cc3)ccc2/C1=C/c1ccc[nH]1 | 102% |
| Cc1ccc(S(=O)(=O)NNC(=O)/C(=C\c2ccc(Cl)cc2)c2nc3ccccc3s2)cc1 | 99.4% |
| COc1ccc(OC)c(CCn2cncc2-c2c[nH]c3ccccc23)c1 | 73.5% |
| COC(=O)N[C@H]1CCc2c(Cl)c(OC)c(OC)c(OC)c2-c2ccc(SC)c(=O)cc21 | 42.4% |
| CCCCC/C=C/C(C)=C/C1CC(C)C/C=C/CCC(O)C(OC(N)=O)CCC(C)CC(O)C(C)C(=O)O1 (stereo not given) | 92.6% |
| O=C1c2ccccc2CCC12OC2c1cn(-c2ccccc2)nc1-c1ccc(Cl)cc1 (stereo not given) | 112% |
| N#C/C(=C\c1ccc(C(F)(F)F)cc1)c1cc2ccccc2[nH]1 | 96.1% |
| C=CCN1C(=O)/C(=C/C(=O)OC)S/C1=N\NC(=O)c1cc2ccc1/C=C\c1ccc(cc1)/C=C\2 | 97.3% |
| CC[C@]12C=CCN3CC[C@@]4(c5cc(NC(=O)CCC(=O)O[C@H]6CC[C@H]7[C@@H]8CCC9=CC(=O)CC[C@@H]9[C@H]8CC[C@]67C)c(OC)cc5N(C)[C@H]4[C@@](O)(C(=O)OC)[C@@H]1OC(C)=O)[C@@H]32 | 81.9% |
| Cn1c(N2NC(=O)C(N=Nc3ccc(S(N)(=O)=O)cc3)C2=O)nc(-c2ccco2)c(C#N)c1=O (stereo not given) | 117% |
| CCCCCC(=O)Oc1ccc(/C(=C(\C)c2ccccc2)c2ccc(OCCN3CCCCC3)cc2)cc1 | 81.3% |
| CCOC(=O)c1cc(C(=O)c2ccc(Br)cc2)n2ccc(/C=C/c3cc[n+](CC(=O)c4ccc(OC)cc4)cc3)cc12 | 105% |
